In all, about 420,000 compounds went through this assay and about 50,000 (12%) were called active. Another 26% or so got no clear call; they are omitted. This excerpt belongs to a sample that is enriched for actives. A number with no mark means an inactive call. The call rests on the fitted dose curve; in most records, active means well fitted inhibition curve with a large enough effect; inconclusive means small, poorly fitted or top-dose-only effect; inactive means flat fitted curve, though single readings scatter.
Assay: qHTS for Inhibitors of human tyrosyl-DNA phosphodiesterase 1 (TDP1): qHTS in cells in presence of CPT; further: nearly all actives have a fitted effect of over 55% in size
Conditions: chicken DT40 Tdp1-/-;hTDP1 cells + 20 nM CPT, ATP luminescence, 48 h; series mostly up to 46.2 µM; activity change, negative = growth inhibition: at the top concentration
Outline: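 Chicken DT40 Tdp1-/- cells stably complemented with human TDP1 were seeded at 400 cells/well in medium containing 20 nM camptothecin, exposed to pin-transferred compounds, and grown at 37 °C for at least 48 hr. Viability was read as ATP luminescence.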
On the % scale 0 is the no-effect control and ±100 the full control effect; potency means the concentration at half of the fitted maximal effect.

| SMILES | activity change, negative = growth inhibition | Potency |
| --- | --- | --- |
| Cc1ccc(Cc2nnc(SCC(=O)Nc3ccc(C)cc3C)[nH]c2=O)cc1 | -12% |  |
| COc1ccc(C)cc1-n1nnnc1SCc1nc2ccccc2c(=O)[nH]1 |  | 13 µM (active) |
| CN1CCN(CC#CCC2(O)c3ccccc3-c3ccccc32)CC1 | -12.5% |  |
| N#CCC(=O)N/N=C/c1ccc(SCC(=O)Nc2ccccc2)o1 | -23.9% |  |
| S=C(NCc1ccco1)NCc1ccccc1Cl | 14.8% |  |
| COCCn1c(SCc2nc3cc(OC)c(OC)cc3c(=O)[nH]2)nnc1-c1ccncc1 | -23.8% |  |
| CCOC(=O)CSc1nc(C)cc2c1C(=O)OC2 | 1.09% |  |
| COc1ccc(CCNC(=O)CSc2nnc(CNC(=O)c3cccs3)o2)cc1OC | -3.57% |  |
| Cc1c(C)c2ccc(OCC(=O)N3CCC(C(=O)O)CC3)c(C)c2oc1=O | 17.1% |  |
| COCCNC(=O)c1ccc2c(c1)ncn2-c1ccc(C)c(Cl)c1 | -44.9% |  |
| CCN1CCCC1CNC(=O)c1ccc2c(c1)NC(=O)/C(=C\c1ccccc1F)S2 (stereo unspecified) |  | 18.4 µM (active) |
| CN(Cc1cccnc1)C(=O)c1cc(COc2ccc3ncccc3c2)on1 |  | 4.61 µM (active) |
| CN(Cc1ccccc1)C(=O)c1cn(C)c2ccc(S(=O)(=O)N3CCCCC3)cc2c1=O | -0.632% |  |
| CCCCCOc1ccc(/C=C/C(=O)NCCc2nc3ccccc3[nH]2)cc1OC |  | 16.4 µM (active) |
| COCCCNC(=O)CSc1nc2ccc(N3CCOCC3)cc2c(=O)n1CCc1ccccc1 |  | 16.4 µM (active) |
| Cc1ccc(-c2noc(CNC(=O)c3ccoc3C)n2)cc1 | -25.3% |  |
| CN1CCN(c2ncc3c(n2)CC(c2ccccc2F)CC3=O)CC1 (stereo unspecified) | -27.4% |  |
| CC(=O)NCC(=O)NC1CCCc2c1cnn2-c1ccccc1F (stereo unspecified) | -4.57% |  |
| COc1ccc(C(=O)Cc2cnn(-c3ccccc3)c2)c(O)c1 | -20.1% |  |
| Cc1cc(OCC(=O)Nc2c(C)n(C)n(-c3ccccc3)c2=O)ccc1[N+](=O)[O-] | -3.95% |  |
| CC(=O)NC(Cc1c[nH]c2ccccc12)C(=O)O (stereo unspecified) | -3.87% |  |
| COc1ccccc1OCC(=O)O/N=C(\N)c1ccccn1 | -15.9% |  |
| CSc1ncccc1C(=O)Nc1ccc2c(c1)OCO2 | -7.18% |  |
| O=C(c1ccc(=O)oc1)N1CCC(C(O)(c2ccccc2)c2ccccc2)CC1 | 6.45% |  |
| O=C(OCc1ccccc1)c1ccc(O)cc1 | -30.5% |  |
| CC(C)(C)CN1CCNC(=O)C1CC(=O)NC1Cc2ccccc2C1 (stereo unspecified) | 1.17% |  |

| SMILES | activity change, negative = growth inhibition | Potency |
| --- | --- | --- |
| CC1CCCN(Cc2nc3c(c(=O)n(C)c(=O)n3C)n2CC(=O)c2ccccc2)C1 (stereo unspecified) |  | 23.1 µM (active) |
| CC1CCCC(N2CCN(C(=O)c3ccc(F)cc3)CC2)C1 (stereo unspecified) | 3% |  |
| CN(C)c1cccc(C(=O)N2CCC(n3nccc3NC(=O)C3CCOC3)CC2)c1 (stereo unspecified) | 5.19% |  |
| Cc1ccc(CNC(=O)Cn2cnc(S(=O)(=O)N3CCCCC3)c2)o1 | -4.28% |  |
| c1ccc(-c2cnc(CN3CCN(c4ccccc4)CC3)o2)cc1 | 0.628% |  |
| O=C(COC(=O)c1cc(=O)[nH]c2ccccc12)NCc1cccc(Cl)c1 | -26.8% |  |
| COc1ccc(CC(=O)NCc2nnc(SCC(=O)Nc3ncc(C)s3)n2C)cc1 |  | 16.4 µM (active) |
| CC12CN(Cc3ccccc3)CC(C)(CN(Cc3ccccc3)C1)C2=NO |  | 23.1 µM (active) |
| Cc1cc(C)c(S(=O)(=O)c2ccccc2)c(OC(=O)c2c(F)cccc2Cl)n1 | -13.3% |  |
| O=C(Nc1cccc(F)c1)[C@@H]1CCCN1 | 2.38% |  |
| CC(=O)Nc1cccc(-c2ccnc3c2CC(C)(C(=O)NCc2ccco2)O3)c1 (stereo unspecified) |  | 1.03 µM (active) |
| COc1cccc(-c2nnc(NC(=O)c3ccc(S(=O)(=O)N(CC(C)C)CC(C)C)cc3)o2)c1 |  | 3.66 µM (active) |
| Cc1cccc(-n2c(C)cc(/C=N\NC(=O)c3cccs3)c2C)c1 |  | 18.4 µM (active) |
| Cc1ccc(NS(=O)(=O)c2ccc3c(c2)CC(=O)N3)cc1Cl | -1.76% |  |
| Cc1c(NC(=O)C(C)(C)C)cccc1-c1nc2ccccc2s1 |  | 13 µM (active) |
| C/C(Nc1ccc2oc(=O)ccc2c1)=C1/C(=O)CC2[C@@H]1C2(C)C (stereo partly specified) | 6.03% [at 9.04 µM] |  |
| O=[N+]([O-])c1ccc2c(c1)C(N1CCOCC1)/C(=C/C1(O)CCCCC1)O2 (stereo unspecified) | 1.25% |  |
| Cc1ccc2c(c1)N(CC(=O)N1CCCC(C)C1)C(=O)CO2 (stereo unspecified) | 2.29% |  |
| Nc1cccc(OCCCCCOc2cccc(N)c2)c1 | -17.9% |  |
| COc1cc2nc(Cl)nc(NCCO)c2cc1OC | 5.96% |  |
| Cc1nc(N)[nH]c(=O)c1Oc1cccc(C(F)(F)F)c1 | -5.81% |  |
| CCOC(=O)c1cn(CC)c2cc(F)c(F)cc2c1=O | 1.13% |  |
| O=C(NCCOc1ccccc1)c1ccccc1F | -3.48% |  |
| COc1ccccc1CCNC(=O)CN1C(=O)NC2(CCCC2)C1=O | -0.37% |  |
| CN(Cc1ccccc1)C(=O)c1ccc(NC2=NC3CS(=O)(=O)CC3S2)cc1 (stereo unspecified) | 2.81% |  |

From PubChem BioAssay AID686979 (National Center for Advancing Translational Sciences (NCATS), 2013)
